Assay results from PubChem BioAssay AID1159580 (chemical genetic matrix, 2015).
Hit rate of the full screen: of about 5,500 compounds, about 2,000 (36%) were called active. About 18% were inconclusive and are not listed. No stated cut-off is given here; in the data, active means normalized growth mostly below about 0.91 (no sharp cut-off); inconclusive means no clear call, values can overlap the other calls; inactive means mostly above about 0.92. This is one part of the list.

Assay: chemical genetic growth profiling, strain panel (AID 1159580);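 further: tested at 20 µM; growth read once vehicle control cultures reached saturation at 30 °C; 1 = growth at the plate median or of vehicle wells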
Settings: S. cerevisiae deletion strains, growth OD

Measured: normalized growth

COc1ccc(-c2coc3cc(OC)cc(OC)c3c2=O)cc1
inactive: locus YAL021C, strain ccr4, stronger effect = lower value 1 | locus YAL026C, strain drs2, stronger effect = lower value 0.985 | locus YAL030W, strain snc1, stronger effect = lower value 0.987 | locus YBL061C, strain skt5, stronger effect = lower value 0.972 | locus YBR009C, strain hhf1, stronger effect = lower value 0.988 | locus YBR023C, strain chs3, stronger effect = lower value 0.97 | locus YBR171W, strain sec66, stronger effect = lower value 0.994 | locus YBR231C, strain swc5, stronger effect = lower value 0.989 | locus YBR279W, strain paf1, stronger effect = lower value 0.993 | locus YCL011C, strain gbp2, stronger effect = lower value 0.979 | locus YCL016C, strain dcc1, stronger effect = lower value 0.997 | locus YCL061C, strain MRC1, stronger effect = lower value 0.989 | locus YCL069W, strain vba3, stronger effect = lower value 0.996 | locus YCR088W, strain abp1, stronger effect = lower value 0.991 | locus YDL005C, strain med2, stronger effect = lower value 1 | locus YDL040C, strain nat1, stronger effect = lower value 0.987 | locus YDR001C, strain nth1, stronger effect = lower value 0.984 | locus YDR069C, strain doa4, stronger effect = lower value 1 | locus YDR137W, strain rgp1, stronger effect = lower value 0.974 | locus YDR159W, strain sac3, stronger effect = lower value 0.987 | locus YDR195W, strain ref2 1.04 | locus YDR297W, strain sur2, stronger effect = lower value 0.983 | locus YDR334W, strain swr1, stronger effect = lower value 1 | locus YDR335W, strain msn5, stronger effect = lower value 0.997 | locus YDR392W, strain spt3, stronger effect = lower value 0.843 | locus YEL003W, strain gim4, stronger effect = lower value 0.987 | locus YEL037C, strain rad23, stronger effect = lower value 0.988 | locus YEL061C, strain CIN8 (second series), stronger effect = lower value 0.99 | locus YER015W, strain faa2, stronger effect = lower value 0.99 | locus YER016W, strain bim1, stronger effect = lower value 0.99 | locus YER111C, strain swi4, stronger effect = lower value 0.991 | locus YER155C, strain BEM2 (second series), stronger effect = lower value 0.946 | locus YFR010W, strain ubp6, stronger effect = lower value 1 | locus YGL167C, strain pmr1, stronger effect = lower value 0.982 | locus YGL173C, strain kem1, stronger effect = lower value 0.98 | locus YGL227W, strain vid30, stronger effect = lower value 0.992 | locus YGL240W, strain doc1, stronger effect = lower value 0.982 | locus YGL253W, strain hxk2, stronger effect = lower value 0.995 | locus YHR013C, strain ard1, stronger effect = lower value 0.96 | locus YHR027C, strain rpn1, stronger effect = lower value 0.994 | locus YHR142W, strain chs7, stronger effect = lower value 0.93 | locus YJL092W, strain hpr5, stronger effect = lower value 0.991 | locus YJL095W, strain BCK1 (second series), stronger effect = lower value 1.01 | locus YJL115W, strain asf1, stronger effect = lower value 0.996 | locus YJL129C, strain trk1, stronger effect = lower value 0.969 | locus YJL154C, strain vps35, stronger effect = lower value 0.998 | locus YJL164C, strain tpk1, stronger effect = lower value 0.981 | locus YJL166W, strain qcr8, stronger effect = lower value 0.986 | locus YJL187C, strain SWE1, stronger effect = lower value 0.988 | locus YKL160W, strain elf1, stronger effect = lower value 0.986 | locus YKR026C, strain gcn3, stronger effect = lower value 0.988 | locus YKR091W, strain srl3, stronger effect = lower value 0.989 | locus YLL001W, strain dnm1, stronger effect = lower value 0.976 | locus YLL026W, stronger effect = lower value 0.987 | locus YLL041C, strain sdh2, stronger effect = lower value 0.991 | locus YLR027C, strain aat2, stronger effect = lower value 0.998 | locus YLR221C, strain rsa3, stronger effect = lower value 0.978 | locus YLR258W, strain gsy2, stronger effect = lower value 0.987 | locus YLR262C, strain YPT6 (second series), stronger effect = lower value 0.968 | locus YLR320W, strain mms22, stronger effect = lower value 0.971 | locus YLR342W, strain FKS1, stronger effect = lower value 0.994 | locus YLR357W, strain rsc2, stronger effect = lower value 0.988 | locus YLR370C, strain arc18, stronger effect = lower value 0.992 | locus YLR384C, strain iki3, stronger effect = lower value 0.987 | locus YML120C, strain ndi1, stronger effect = lower value 0.989 | locus YMR058W, strain fet3, stronger effect = lower value 0.987 | locus YMR125W, strain sto1, stronger effect = lower value 1.01 | locus YMR129W, stronger effect = lower value 0.987 | locus YMR205C, strain PFK2, stronger effect = lower value 0.959 | locus YMR231W, strain pep5, stronger effect = lower value 0.977 | locus YNL071W, strain lat1, stronger effect = lower value 0.988 | locus YNL209W, strain ssb2, stronger effect = lower value 0.995 | locus YNL248C, strain rpa49, stronger effect = lower value 0.999 | locus YNL322C, strain KRE1 (second series), stronger effect = lower value 0.994 | locus YNR049C, strain mso1, stronger effect = lower value 1 | locus YOR001W, strain rrp6, stronger effect = lower value 1.01 | locus YOR070C, strain gyp1, stronger effect = lower value 1.01 | locus YOR080W, strain dia2, stronger effect = lower value 1 | locus YOR083W, strain WHI5, stronger effect = lower value 0.984 | locus YOR106W, strain vam3, stronger effect = lower value 0.974 | locus YOR265W, strain rbl2, stronger effect = lower value 0.984 | locus YOR270C, strain vph1, stronger effect = lower value 0.885 | locus YOR290C, strain snf2, stronger effect = lower value 0.948 | locus YPL051W, strain arl3, stronger effect = lower value 0.972 | locus YPL078C, strain atp4, stronger effect = lower value 0.975 | locus YPL106C, strain sse1, stronger effect = lower value 0.964 | locus YPL240C, strain hsp82, stronger effect = lower value 0.984
